# Assay results published in PubChem BioAssay.
# Records with an inconclusive call do not appear. Calls of active or inactive are those of the source. Cut-off read from the data, not from the text of the source, unless noted: active = inhibition above about 80%; inactive = the rest.
# Tests used:
# [1] = LFS_MB_P medulloblastoma growth inhibition, cell-based, chromothripsis tumors, cisplatin or BGB combos (AID 1671449); settings: LFS_MB_P medulloblastoma cells;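 note: cells exposed for 96 hours; 0% = vehicle DMSO and 100% = killing by high DMSO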
# [2] = HDN33 neuroblastoma growth inhibition, cell-based, chromothripsis tumors, cisplatin or BGB combos (AID 1671450); settings: HDN33 neuroblastoma cells, stronger effect = higher value;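 note: cells exposed to compound for four days; 0% = vehicle DMSO and 100% = cell killing by high DMSO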
# [3] = ICB984 medulloblastoma cell growth inhibition, synergistic combos for chromothripsis tumors, cisplatin or BGB combos (AID 1671451; call rule not given here;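 note: cells exposed for 96 hours before readout; 0% = vehicle DMSO and 100% = killing by high DMSO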); settings: ICB984 medulloblastoma cells, drug combinations, stronger effect = higher value
# [4] = LFS_MB_1R medulloblastoma cell growth inhibition, synergistic combos for chromothripsis tumors, cisplatin or BGB combos (AID 1671452); settings: LFS_MB_1R medulloblastoma cells, stronger effect = higher value;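 note: cells exposed for 96 hours before readout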
# [5] = HTB85 osteosarcoma cell growth inhibition, synergistic combos for chromothripsis tumors, BGB or cisplatin IC20 combos (AID 1671453); settings: HTB85 osteosarcoma cells, drug combinations, stronger effect = higher value;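 note: cells exposed for 96 hours before readout; 0% = vehicle DMSO and 100% = high DMSO killing control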
# [6] = CRL2098 osteosarcoma cell growth inhibition, synergistic combos for chromothripsis tumors, BGB or cisplatin IC20 combos (AID 1671454); settings: CRL2098 osteosarcoma cells, drug combinations, stronger effect = higher value;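 note: cells exposed for 96 h before readout; 0% = vehicle DMSO and 100% = killing by high DMSO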
# [7] = HD-MB03 medulloblastoma cell growth inhibition, synergistic combos for chromothripsis tumors, BGB or cisplatin IC20 combos (AID 1671455; in the data active = inhibition above about 83%;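 note: 0% = vehicle DMSO and 100% = high DMSO as cytotoxic control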); settings: HD-MB03 medulloblastoma cells, stronger effect = higher value
# [8] = UWB1.289 ovarian carcinoma cell growth inhibition, synergistic combos for chromothripsis tumors, BGB or cisplatin combos (AID 1671456); settings: UWB1.289 ovarian carcinoma cells, stronger effect = higher value;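 note: cells exposed to compound for four days; 0% = vehicle DMSO and 100% = killing by high DMSO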
# [9] = LFS_MB_2R medulloblastoma cell growth inhibition, synergistic combos for chromothripsis tumors, cisplatin combos (AID 1671457); settings: LFS_MB_2R medulloblastoma cells, stronger effect = higher value;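 note: cells exposed to compound for four days before readout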
# [10] = MDA-MB-436 breast carcinoma cell growth inhibition, synergistic combos for chromothripsis tumors, BGB or cisplatin combos (AID 1671458; call rule not given here;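 note: cells exposed for 96 hours; 0% = vehicle DMSO and 100% = killing by high DMSO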); settings: MDA-MB-436 breast carcinoma growth inhibition, drug combinations, stronger effect = higher value
# [11] = UWB1.289_BRCA1 ovarian cancer growth, cell-based, BGB or cisplatin combinations (AID 1671459); settings: UWB1.289 BRCA1 ovarian carcinoma, drug combinations, stronger effect = higher value
# [12] = human astrocyte viability loss, single and combined drugs, cytotoxicity control for chromothriptic childhood tumor combination screen, cell-based, BGB or cisplatin IC20 combos (AID 1671460); settings: Human astrocytes, drug combinations, stronger effect = higher value;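 note: cells exposed to compounds for 96 hours before viability readout; 0% = vehicle and 100% = killing control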
# [13] = growth inhibition of BT084 medulloblastoma cells, cell-based, ICGC_MB145, cisplatin and BGB IC40 combos (AID 1671461); settings: drug combinations, stronger effect = higher value;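 note: cells exposed to drugs for 96 hours; 0% = vehicle DMSO and 100% = high DMSO full killing control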
# [14] = growth inhibition of RCMB18 medulloblastoma cells, cell-based, cisplatin and BGB IC40 combos (AID 1671462); settings: stronger effect = higher value;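 note: cells exposed to compound for four days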
# [15] = growth inhibition of CRL1545 osteosarcoma cells, cell-based, cisplatin and BGB IC20 combos (AID 1671464); settings: stronger effect = higher value;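 note: cells exposed to compound for 96 hours before readout; 0% = vehicle DMSO and 100% = high DMSO killing control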
# [16] = viability loss in pontine glioma line – cell-based, SU-DIPG-XXV, MIPE5.0, CellTiter-Glo, qHTS, dose response (AID 1347065; cut-off not given, nearly all actives have AC50 up to about 26 µM;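 note: cells exposed to compound for 48 hours before ATP readout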); settings: CellTiter-Glo ATP luminescence
# [17] = JHH-DIPG-1 glioma cell viability, MIPE5.0 library, CellTiter-Glo luminescence, qHTS (AID 1347067; cut-off not given, nearly all actives have AC50 up to about 26 µM;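 note: cells exposed to compound for 48 hours before readout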); settings: JHH-DIPG-1 glioma viability, CellTiter-Glo ATP luminescence
# [18] = SU-DIPG-XXV glioma cell viability, MIPE5.0 library, qHTS (AID 1347068; cut-off not given, nearly all actives have IC50 up to about 30 µM)
# [19] = measured here: combination with BGB IC40, at 0.05 µM
# [20] = measured here: with BGB IC20 combination, at 0.5 µM
# [21] = measured here: with cisplatin IC20 combination, at 0.5 µM
# [22] = measured here: combination with cisplatin, at 0.5 µM
# [23] = measured here: combination with cisplatin, at 5 µM
smiles,measurement,setting,value
O=c1[nH]c([C@@H]2CCCN2)nc2c1oc1ccc(Cl)cc12,inhibition,"[1]; at 0.5 µM, stronger effect = higher value",-0.05% (inactive)
same,inhibition,"[1]; measured here: combination with BGB IC20, at 0.005 µM",-31.4%
same,inhibition,"[1]; measured here: combination with BGB IC40, at 0.005 µM",94.4%
same,inhibition,[1]; [19],-14%
same,inhibition,"[1]; measured here: combination with cisplatin, at 0.5 µM, stronger effect = higher value",64.5%
same,inhibition,"[1]; measured here: combination with cisplatin, at 5 µM, stronger effect = higher value",-16.4%
same,inhibition,"[2]; BGB combo, at 5 µM",1.11%
same,inhibition,[2]; at 0.5 µM,-21.3% (inactive)
same,inhibition,"[2]; cisplatin combo, at 5 µM",-6.62%
same,inhibition,[2]; [20],-15.4%
same,inhibition,[2]; [21],-18.8%
same,inhibition,"[2]; single agent, at 5 µM",3.38%
same,inhibition,"[3]; BGB IC20 combo, at 0.005 µM",-39.5%
same,inhibition,"[3]; BGB IC40 combo, at 0.005 µM",-26.9%
same,inhibition,"[3]; BGB IC40 combo, at 0.05 µM",-16.5%
same,inhibition,[3]; at 0.5 µM,-16.4% (inactive)
same,inhibition,"[3]; cisplatin combo, at 0.05 µM",-22.5%
same,inhibition,"[3]; cisplatin combo, at 0.5 µM",-15.6%
same,inhibition,"[3]; cisplatin combo, at 5 µM",4.34%
same,inhibition,"[3]; measured here: 5 uM single agent, at 5 µM",-19.5%
same,inhibition,[4]; at 0.5 µM,-31% (inactive)
same,inhibition,[4]; [19],-29.1%
same,inhibition,[4]; [22],-68.3%
same,inhibition,[4]; [23],-10.2%
same,inhibition,[5]; at 0.5 µM,-12.9% (inactive)
same,inhibition,"[5]; measured here: with BGB IC20, at 0.5 µM",-9.31%
same,inhibition,"[5]; measured here: with BGB IC20, at 5 µM",-19.7%
same,inhibition,"[5]; measured here: with cisplatin IC20, at 0.5 µM",-5.61%
same,inhibition,"[5]; measured here: with cisplatin IC20, at 5 µM",-2.34%
same,inhibition,"[5]; single agent, at 5 µM",-2.45%
same,inhibition,[6]; at 0.5 µM,-86.2% (inactive)
same,inhibition,"[6]; measured here: combination with BGB at IC20, at 0.5 µM",-77.4%
same,inhibition,"[6]; measured here: combination with cisplatin at IC20, at 0.5 µM",-117%
same,inhibition,[7]; at 0.5 µM,-12.2% (inactive)
same,inhibition,"[7]; measured here: combo with BGB at IC20, at 0.5 µM",-2.56%
same,inhibition,"[7]; measured here: combo with cisplatin at IC20, at 0.5 µM",-27.5%
same,inhibition,[8]; at 0.5 µM,-17.8% (inactive)
same,inhibition,"[8]; measured here: inhibition with BGB combination, at 0.05 µM",-12.3%
same,inhibition,"[8]; measured here: inhibition with cisplatin combination, at 0.05 µM",-25.4%
same,inhibition,[9]; at 0.5 µM,-16% (inactive)
same,inhibition,[9]; [22],-22.2%
same,inhibition,[9]; [23],-24.3%
same,inhibition,[10]; at 0.5 µM,-35% (inactive)
same,inhibition,"[10]; measured here: BGB combination, at 0.5 µM",-39.6%
same,inhibition,"[10]; measured here: BGB combination, at 5 µM",-62.1%
same,inhibition,"[10]; measured here: cisplatin combination, at 0.5 µM",-52.2%
same,inhibition,"[10]; measured here: cisplatin combination, at 5 µM",-71.9%
same,inhibition,"[11]; BGB combination, concentration series, at 5 µM",-4.02%
same,inhibition,[11]; at 0.5 µM,-15.4% (inactive)
same,inhibition,"[11]; cisplatin combination, concentration series, at 5 µM",-5.14%
same,inhibition,[12]; at 0.5 µM,1.64% (inactive)
same,inhibition,"[12]; measured here: combo with BGB IC20, at 0.5 µM",11.1%
same,inhibition,"[12]; measured here: combo with cisplatin IC20, at 0.5 µM",-0.305%
same,inhibition,[13]; at 0.5 µM,18.2% (inactive)
same,inhibition,"[13]; cisplatin combination, at 0.5 µM",0.765%
same,inhibition,"[13]; cisplatin combination, at 5 µM",-129%
same,inhibition,"[13]; measured here: BGB IC40 combination 0.05 uM, at 0.05 µM",-10.1%
same,inhibition,"[13]; single agent, at 5 µM",7.55%
same,inhibition,[14]; at 0.5 µM,-15.8% (inactive)
same,inhibition,"[14]; cisplatin combo, at 5 µM",-8.27%
same,inhibition,"[14]; measured here: BGB IC40 combination, at 0.05 µM",3.23%
same,inhibition,[14]; [22],-15.3%
same,inhibition,"[14]; single agent, at 5 µM",-12.8%
same,inhibition,[15]; at 0.5 µM,-44.6% (inactive)
same,inhibition,[15]; [20],-65.7%
same,inhibition,[15]; [21],-36.2%
same,inhibition,"[15]; single agent, at 0.05 µM",-56%
same,inhibition,"[15]; single agent, at 5 µM",-51.5%
Cc1ccc(Nc2nnc(Cc3ccncc3)c3ccccc23)cc1Br,AC50,[16],14.8 µM (active)
same,AC50,[17],18.6 µM (active)
Clc1cc2c(NC3CCCC3)nnc(-c3ccncc3)c2cc1Cl,AC50,[16],23.5 µM (active)
same,outcome,[18],inactive
CC(C)(CNC(=O)c1cccc(-c2noc(C(F)(F)F)n2)c1)c1coc(-c2ccccc2)n1,AC50,[16],20.9 µM (active)
same,outcome,[18],inactive
COc1cc(N2CCN(C)CC2)ccc1Nc1ncc2c(n1)N(C)c1ccccc1C(=O)N2,AC50,[16],20.9 µM (active)
same,outcome,[18],inactive
CC1CCC(n2c3cnccc3c3cnc(Nc4ccc5c(n4)CCN(C(=O)CO)C5)nc32)CC1 (centres undefined),outcome,[16],inactive
same,outcome,[17],inactive
same,outcome,[18],inactive
